From PubChem BioAssay (NCI)
This is part of a sample that, as a whole, favours compounds with a hit. Of some 83,000 tested, about 20% had one in any assay.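 The test compound was applied at a single concentration to cells in 96-well plates for 48 hours, and percent growth was recorded.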 Calls of active or inactive are those of the source. The calls were made as follows: active = growth percent below 10; inactive = the rest.

Test system: HL-60(TB) leukemia
Experiment: NCI-60 one-dose screen, 48 h (100 = growth as untreated, 0 = no growth, -100 = all killed)
Settings: 10 µM unless noted

| SMILES | growth |
| --- | --- |
| CCOC(=O)c1ccc2c(c1)nc(/C=C/c1ccc(Cl)cc1)n2-c1cc(C(C)(C)C)[nH]n1 | 73.1% (inactive) |
| Cc1oc2c(C)c3oc(=O)cc(C)c3cc2c1CCl | 70.8% (inactive) |
| C=CC(C)(C)n1cc(C2=C(O)C(=O)C(c3cn(C(C)(C)C=C)c4ccccc34)=C(O)C2=O)c2ccccc21 | 69.4% (inactive) |
| COc1ccc(-c2c3c(nc4n[nH]c(-c5ccc(Cl)cc5)c24)-c2ccccc2C(=O)C3=O)cc1 | 11.7% (inactive) |
| CN1CCN(Cc2ccc(NC(=O)c3cncc(C#Cc4cnc5cccnn45)c3)cc2C(F)(F)F)CC1 | -37.9% (active) |
| Cc1cccc(/C=C2\CN(C(=O)OC(C)(C)C)C/C(=C\c3cccc(C)c3)C2=O)c1 | 90.2% (inactive) |
| CC1=CC(c2ccco2)=C2C(N)=NNC2N1 (stereo unspecified) | 106% (inactive) |
| CSc1[nH]c2ncnc(N)c2c1C#N | 112% (inactive) |
| O=C(COc1cccc(/C=C2\CSc3ccccc3C2=O)c1)Nc1nccs1 | -76.3% (active) |
| NCCNc1nc(Nc2ccc(-c3nc4ccccc4[nH]3)cc2)c2cn[nH]c2n1 | 91.9% (inactive) |
| COc1cc(-c2nc3occn3c2-c2ccnc(NCCCNS(=O)(=O)c3ccccc3)n2)ccc1F | 39.6% (inactive) |
